Among the data in ChEMBL document CHEMBL3988442, “University of Dundee, Small-Polar-MMV Screening Library” (2021) are Percent Effect values, retold here.

Screen size: about 69,000 compounds; about 10 (0.01%) showed an effect of 50% or more. For the sample, strong results were picked, then their nearest neighbours and some compounds at random.

The target of this assay is ClpP1P2 (Mycobacterium tuberculosis (strain ATCC 25618 / H37Rv)) (UniProt P9WPC5+P9WPC3). Briefly: in vitro assay to detect presence of AMC directly proportional to the activity of ClpP1P2. GHDDI collaboration. The arrangement: scale not given: direction of the effect not stated beside the values. The class given is functional. The following applies: 50 µM.
On to `CCOCC1C[C@@H]2OCCN(C(=O)c3ccc[nH]3)[C@H]2C1` (stereo partly specified), for which the Percent Effect came to -16.1%.
With `Cn1cc(C(=O)NC[C@H]2OC[C@@H]3CCN(C4CCOCC4)C[C@@H]32)cn1` the figure was -8.58%; with `Cn1cc(CN2CC[C@@H]3O[C@H](C(=O)N4CCOCC4)C[C@@H]32)cn1`, -11.6%; with `Cc1cccc(CN2CCCC[C@H]3CN(c4ncccn4)C[C@H]32)c1`, 3.15%.
In the case of `Cc1cccc(CN2CC[C@H]3C[C@H](C)O[C@@H]3C2)n1`, the Percent Effect came to -3.13%.
For `COCCN1C[C@H]2CC[C@@H]1CN(C(=O)c1ccc(Cl)cc1)C2`, the Percent Effect is 2.81%.
The same measure for `O=C(c1cccnc1)N1C[C@@H]2OCCN(CCN3CCCC3)[C@@H]2C1`: 4.78%; for `Cc1nc(-c2ccc(CC(=O)N3CCN(C(=O)C4CC4)CC3)cc2)cs1`: 7.62%; for `O=C(CCN1C[C@H]2CC[C@@H]1CN(c1ncccn1)C2)NCc1ccco1`: -5.46%.
The same measure for `Cc1ccnn1CCC(=O)N1CCCC[C@]2(C)NC(=O)CCC[C@H]12`: 2.82%; for `O=C(c1ncccn1)N1C[C@@H]2CC[C@H](Oc3cccc(F)c3)[C@@H]2C1`: -9.72%; for `COCCNC(=O)[C@H]1C[C@@H]2CCN(c3ncccn3)C[C@H]2O1`: -14.4%.
With `COc1ccc(CN2C[C@H]3C[C@H](C(=O)Nc4cccnc4)[C@@H](C2)O3)cc1` the figure was 7.77%; with `CN(C)C(=O)N1CCC[C@]2(C(=O)N(C)C)CN(c3ccccn3)C[C@@H]2C1`, -16.1%; with `CN(C)S(=O)(=O)N1CCO[C@H]2[C@H](Oc3cccnc3)CC[C@@H]21`, -10.1%.
Consider `NS(=O)(=O)N1CCc2ccc(NC(=O)Cc3ccccc3F)cc21`, for which the Percent Effect came out at 21.3%.
For the compound `Cc1noc(C)c1CN1C[C@H]2CNC[C@H]2C1`, the Percent Effect is 3.63%.
With `COCCN1C[C@@H]2CN(Cc3cccc(F)c3)CCC[C@]2(C(=O)O)C1` the figure was -13.3%.
With `Cc1ncsc1CN1C[C@@H](OCC(=O)N(C)C)[C@H]2OCCC[C@H]21` the figure was -2.89%; with `CC(=O)N1CC[C@H]2CC(=O)N(C3CCCCC3)CC[C@H]2C1`, -8.93%; with `CC1=N[C@@]2(CC[C@@H]3CN(Cc4cccc(Cl)c4)C[C@@H]32)C(=O)N1CC1CC1`, 3.49%.
Take `COc1ccc(N2CCN(C(=O)[C@H]3[C@@H]4CNC[C@@H]43)CC2(C)C)cc1`: the Percent Effect is -7.82%.
The same measure for `CC(C)CN1C(=O)CC[C@H]2CN(Cc3ncc[nH]3)CC[C@H]21`: -3.16%; for `O=C(NCc1ccccn1)[C@H]1COC[C@H]2CN(CC3CC3)C[C@H]21`: 7.53%; for `Cc1cccc(CN2C(=O)CC[C@H]3[C@@H]2CCN3CC(=O)N(C)C)n1`: 2.64%.
For `CCC(=O)N1C[C@@H]2CCN(c3cnccn3)C[C@@H]2C1`, the Percent Effect was 27.9%.
For `CN1C[C@H]2C[C@H](C(=O)Nc3cccnc3)[C@@H](C1)O2`, the Percent Effect was -5.71%.
`CN(C[C@H]1CN2CC[C@H]1C[C@@H]2CNC(=O)c1ccco1)c1ccccc1`: the Percent Effect was 3.33%.
For `Cc1noc([C@@]23CCO[C@@H]2CCN(C(=O)CN(C)C)C3)n1`, the Percent Effect came to -12.4%.
The same measure for `Cc1nc(CN2CCO[C@@H]3CN(Cc4ccccn4)CC[C@@H]3C2)cs1`: -1.41%.
`Cc1noc(C)c1CN1C[C@H](OCC(=O)N(C)C)[C@H]2OCCC[C@H]21`: the Percent Effect was -8.82%.
The same measure for `CC(=O)N1[C@H](Cn2cncn2)C[C@@H]2CN(Cc3ccccn3)CC[C@@H]21`: -7.75%; for `NCC1Cc2cc(Oc3cc(F)c(CN4CCCC4)c(F)c3)ccc2O1` (stereo unspecified): 72.6%; for `CCc1ccc(CN2C[C@@H]3COC[C@H](NS(C)(=O)=O)[C@@H]3C2)o1`: -9.73%.
Turning to `CC(C)CN1C[C@H]2N(c3ncccn3)CCC[C@@]2(C(=O)NCC2CC2)C1`, the Percent Effect worked out at -20.2%.
With `CN(C)C[C@]12COC[C@H]1CN(C(=O)Cc1ccc3c(c1)OCO3)C2` the figure was 7.79%; with `c1ccc(CO[C@H]2C[C@@H]3CN(Cc4cncnc4)C[C@@H]3C2)cc1`, -9.01%.
Consider `CN(C)C(=O)[C@@H]1C[C@@H]2CCN(Cc3ccncc3)C[C@@H]2O1`, for which the Percent Effect is 7.41%.
With `O=C(NC[C@H]1C[C@@H]2CCN1C[C@@H]2CN1CCCCC1)c1ccco1` the figure was -12.3%.
On to `CN(C)S(=O)(=O)N1C[C@@H]2CC[C@H](C1)N(Cc1ccc3c(c1)OCCO3)C2`, for which the Percent Effect stood at -5.61%.
As to `O=S(=O)(NC[C@]12COC[C@H]1CN(c1ncc(F)cn1)C2)C1CC1`, the Percent Effect is -0.384%.
On to `CN(C)S(=O)(=O)N1CC[C@]2(O)CCN(Cc3cccc(C#N)c3)C[C@@H]2C1`, for which the Percent Effect is -12.9%.
On to `Cc1ccc(CN2C[C@@H]3CCN(Cc4cccnc4)C(=O)[C@H]3C2)s1`, for which the Percent Effect was 13.6%.
As for `Cc1ccc(CN2CC[C@@H]3[C@@H]2CCN3C(=O)Cc2cccs2)o1`, the Percent Effect was 16.6%.
For `C[C@@H]1C(=O)NC[C@H]2CN(CCc3ccccc3)C[C@H]21`, the Percent Effect is 11.1%.
The same measure for `COCCN1C[C@H]2CN(C(=O)NC(C)C)CCN2C1=O`: -7.02%; for `Cc1nnc(N2C[C@@H](Oc3ccccn3)[C@H]3OCCC[C@H]32)s1`: 9.54%.
For the compound `Cn1ccnc1C(=O)NC[C@H]1OC[C@@H]2CCN(S(C)(=O)=O)C[C@@H]21`, the Percent Effect was found to be 12.7%.
Regarding `CCS(=O)(=O)N1C[C@H]2CN(CC3CC3)C(=O)[C@H]2C1`, the Percent Effect was 7.7%.
In the case of `Cc1nc(NCC2CC2)nc2c1COCC21CCN(C(=O)NC(C)C)C1` (stereo unspecified), the Percent Effect was determined as 6.34%.
With `CO[C@H]1CN(Cc2ccc(C)o2)[C@@H]2CCCO[C@H]12` the figure was -4%; with `NS(=O)(=O)N1CCc2ccc(NC(=O)Cc3ccc(F)cc3)cc21`, 70.3%; with `Cn1cccc1C(=O)N1CC[C@H]2[C@H](CO[C@H]2CNS(C)(=O)=O)C1`, 5.31%.
The same measure for `O=C(Nc1ccccc1)[C@H]1CN2CC[C@H]1C[C@@H]2Cn1cc(CCO)nn1`: -1.69%; for `O=C(C1=CCCC1)N1C[C@@H]2COC[C@]2(COCC2CC2)C1`: -3.2%.
The same measure for `O=C1CC[C@]2(CC[C@@H](NCc3cccnc3)CC2)N1Cc1ccccc1`: 9.66%.
